The results in this text go back to PubChem BioAssay (EPA / NIEHS).

Read-out in experiment [1]: Tissue Factor, F3 (gene 2152)
Put plainly: BSK_CASM3C_TissueFactor: BioMAP Diversity Plus: CASM3C Assay for Tissue Factor Biomarker Activity (AID 2283052).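 Also: cell surface tissue factor protein level read by ELISA.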 The following applies: primary human coronary artery smooth muscle cells; actives raise or lower the signal.

Read-out in experiment [2]: Interferon-gamma inducible Protein 10 (IP10), CXCL10 (gene 3627)
Put plainly: BSK_hDFCGF_IP10: BioMAP Diversity Plus: hDFCGF Assay for Interferon-gamma inducible Protein 10 (IP10) Biomarker Activity (AID 2283053). As to conditions: primary human foreskin fibroblasts; actives raise or lower the signal. The method in brief:
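Primary human foreskin fibroblasts exposed to chemicals for 24 h. IP-10 measured by ELISA; changes fitted bidirectionally against DMSO baseline.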

Read-out in experiment [3]: Urokinase-type plasminogen activator receptor (uPAR), PLAUR (gene 5329)
Put plainly: BSK_CASM3C_uPAR: BioMAP Diversity Plus: CASM3C Assay for Urokinase-type plasminogen activator receptor (uPAR) Biomarker Activity (AID 2283054).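 Also: cell-surface uPAR protein level quantified by ELISA.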 The following applies: primary human coronary artery smooth muscle cells; actives raise or lower the signal.

Read-out in experiment [4]: Vascular cell adhesion molecule 1 (VCAM1), VCAM1 (gene 7412)
Kind of experiment: BSK_CASM3C_VCAM1: BioMAP Diversity Plus: CASM3C Assay for Vascular cell adhesion molecule 1 (VCAM1) Biomarker Activity (AID 2283055).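 Also: VCAM-1 protein level quantified by ELISA on the cells.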 The following applies: primary human coronary artery smooth muscle cells; actives raise or lower the signal.

Read-out in experiment [5]: Collagen III, COL3A1 (gene 1281)
Put plainly: BSK_hDFCGF_CollagenIII: BioMAP Diversity Plus: hDFCGF Assay for Collagen III Biomarker Activity (AID 2283056). The following applies: primary human foreskin fibroblasts; actives raise or lower the signal. The gist of the method:
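hDFCGF primary human dermal fibroblasts; 24 h chemical exposure; collagen III by ELISA; bidirectional curve fit vs DMSO baseline (gain or loss of signal).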

Read-out in experiment [6]: Epidermal growth factor receptor (EGFR), EGFR (gene 1956)
Kind of experiment: BSK_hDFCGF_EGFR: BioMAP Diversity Plus: hDFCGF Assay for Epidermal growth factor receptor (EGFR) Biomarker Activity (AID 2283057). The following applies: primary human foreskin fibroblasts; actives raise or lower the signal. The gist of the method: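 Primary human foreskin fibroblasts (hDFCGF system), sampled 24 h after dosing; EGFR quantified by ELISA. Bidirectional fit relative to DMSO baseline; SRB total-protein staining in parallel cultures for cytotoxicity.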

Read-out in experiment [7]: Interleukin-8 (IL8), CXCL8 (gene 3576)
Put plainly: BSK_hDFCGF_IL8: BioMAP Diversity Plus: hDFCGF Assay for Interleukin-8 (IL8) Biomarker Activity (AID 2283058). The following applies: primary human foreskin fibroblasts; actives raise or lower the signal. The gist of the method: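 ELISA read-out of IL-8 from primary human foreskin fibroblast cultures taken 24 h after dosing; values are bidirectional fits relative to DMSO vehicle.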

Experiment [8] can be described thus: BSK_hDFCGF_Proliferation: Cell Proliferation Assessment in the BioMAP Diversity Plus: hDFCGF Assay (AID 2283059).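 Also: curves fitted for both rise and fall of signal versus DMSO baseline.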 The following applies: primary human foreskin fibroblasts. The method in brief:
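Steps: dose primary human dermal fibroblasts (foreskin); […] fix in 10% TCA; stain with 0.1% SRB; read 560 nm; fit gain or loss of signal against DMSO.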

Read-out in experiment [9]: Macrophage colony-stimulating factor (MCSF), CSF1 (gene 1435)
Put plainly: BSK_hDFCGF_MCSF: BioMAP Diversity Plus: hDFCGF Assay for Macrophage colony-stimulating factor (MCSF) Biomarker Activity (AID 2283060). The following applies: primary human foreskin fibroblasts; actives raise or lower the signal. The gist of the method: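 ELISA read-out of M-CSF in human dermal foreskin fibroblast cultures, 24 h after chemical dosing; gain or loss of signal fitted bidirectionally relative to DMSO baseline.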

Experiment [10] is described as follows: BSK_hDFCGF_SRB: Viability Assessment in the BioMAP Diversity Plus: hDFCGF Assay (AID 2283061).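 Also: cells exposed to compound for 24 h before the read.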 The following applies: primary human foreskin fibroblasts. The method in brief: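 Primary human foreskin fibroblasts; 24 h post-dose; fixed 10% TCA, stained 0.1% SRB, A560 read; total protein as overt cytotoxicity measure; curves fit bidirectionally vs DMSO control.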

Read-out in experiment [11]: TIMP metallopeptidase inhibitor 1 (TIMP1), TIMP1 (gene 7076)
Kind of experiment: BSK_hDFCGF_TIMP1: BioMAP Diversity Plus: hDFCGF Assay for TIMP metallopeptidase inhibitor 1 (TIMP1) Biomarker Activity (AID 2283062). The following applies: primary human foreskin fibroblasts; actives raise or lower the signal. The method in brief: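 ELISA readout of TIMP-1 from human dermal foreskin fibroblast cultures 24 h post-dosing. Curves were fitted in both directions against DMSO baseline, with SRB total-protein staining in parallel cultures as a cytotoxicity check.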

Read-out in experiment [12]: Monokine induced gamma interferon (MIG), CXCL9 (gene 4283)
Kind of experiment: BSK_hDFCGF_MIG: BioMAP Diversity Plus: hDFCGF Assay for Monokine induced gamma interferon (MIG) Biomarker Activity (AID 2283063). The following applies: primary human foreskin fibroblasts; actives raise or lower the signal. The method in brief:
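Fibroblasts (human foreskin, primary) dosed, 24 h, MIG by ELISA; fit bidirectional vs DMSO.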

Read-out in experiment [13]: Matrix Metallopeptidase 1 (MMP1), MMP1 (gene 4312)
Kind of experiment: BSK_hDFCGF_MMP1: BioMAP Diversity Plus: hDFCGF Assay for Matrix Metallopeptidase 1 (MMP1) Biomarker Activity (AID 2283064). The following applies: primary human foreskin fibroblasts; actives raise or lower the signal. The method in brief: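 Primary human foreskin fibroblasts in the hDFCGF system were dosed with test chemical, and MMP1 was measured by ELISA 24 h later. Values come from bidirectional curve fitting against the DMSO baseline.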

Read-out in experiment [14]: Vascular cell adhesion molecule 1 (VCAM1), VCAM1 (gene 7412)
Put plainly: BSK_hDFCGF_VCAM1: BioMAP Diversity Plus: hDFCGF Assay for Vascular cell adhesion molecule 1 (VCAM1) Biomarker Activity (AID 2283065).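 As to AC50: VCAM-1 protein level quantified by ELISA after 24 h chemical exposure.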 As to conditions: primary human foreskin fibroblasts; actives raise or lower the signal. The gist of the method: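 ELISA read-out of VCAM-1 on human skin fibroblasts, 24 h post-dose; gain or loss of signal fitted bidirectionally against DMSO baseline.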

Read-out in experiment [15]: Plasminogen activator inhibitor-1 (PAI1), SERPINE1 (gene 5054)
Put plainly: BSK_hDFCGF_PAI1: BioMAP Diversity Plus: hDFCGF Assay for Plasminogen activator inhibitor-1 (PAI1) Biomarker Activity (AID 2283066). As to conditions: primary human foreskin fibroblasts; actives raise or lower the signal. The method in brief: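 Human foreskin fibroblast primary cells, 24 h chemical exposure; PAI-1 measured by ELISA. Bidirectional fitting relative to DMSO; parallel cultures stained with SRB for total protein to flag overt cytotoxicity.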

Read-out in experiment [16]: Interferon-gamma inducible Protein 10 (IP10), CXCL10 (gene 3627)
Put plainly: BSK_KF3CT_IP10: BioMAP Diversity Plus: KF3CT Assay for Interferon-gamma inducible Protein 10 (IP10) Biomarker Activity (AID 2283068). As to conditions: primary human keratinocytes with fibroblasts; actives raise or lower the signal. The gist of the method: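 KF3CT co-culture (keratinocytes + foreskin fibroblasts), 24 h compound, IP-10 by ELISA; bidirectional fit vs DMSO baseline.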

Experiment [17] can be described thus: BSK_KF3CT_SRB: Viability Assessment in the BioMAP Diversity Plus: KF3CT Assay (AID 2283069).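 Also: total protein by sulforhodamine B staining as a cytotoxicity measure; read 24 h after compound addition.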 As to conditions: primary human keratinocytes with fibroblasts. The gist of the method:
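Human primary keratinocyte plus foreskin fibroblast co-culture exposed to chemicals for 24 h. Total protein measured by 0.1% sulforhodamine B staining after 10% TCA fixation, read at 560 nm; bidirectional fitting versus DMSO baseline.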

Read-out in experiment [18]: Interleukin-1 alpha (IL1a), IL1A (gene 3552)
Kind of experiment: BSK_KF3CT_IL1a: BioMAP Diversity Plus: KF3CT Assay for Interleukin-1 alpha (IL1a) Biomarker Activity (AID 2283070). As to conditions: primary human keratinocytes with fibroblasts; actives raise or lower the signal. The method in brief:
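Human keratinocyte plus foreskin fibroblast primary co-culture, sampled 24 h after chemical dosing. IL-1a measured by ELISA; responses fitted bidirectionally against DMSO baseline (negative control), so gain or loss of signal both count.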

Read-out in experiment [19]: TIMP metallopeptidase inhibitor 2 (TIMP2), TIMP2 (gene 7077)
Put plainly: BSK_KF3CT_TIMP2: BioMAP Diversity Plus: KF3CT Assay for TIMP metallopeptidase inhibitor 2 (TIMP2) Biomarker Activity (AID 2283071). As to conditions: primary human keratinocytes with fibroblasts; actives raise or lower the signal. The gist of the method: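 Co-culture of human primary keratinocytes and foreskin fibroblasts, measured 24 h after chemical dosing. TIMP-2 quantified by ELISA and fitted in both directions relative to DMSO. Cytotoxicity checked in parallel cultures by SRB total-protein staining.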

Read-out in experiment [20]: Intercellular Adhesion Molecule 1 (ICAM1), ICAM1 (gene 3383)
Kind of experiment: BSK_KF3CT_ICAM1: BioMAP Diversity Plus: KF3CT Assay for Intercellular Adhesion Molecule 1 (ICAM1) Biomarker Activity (AID 2283067). As to conditions: primary human keratinocytes with fibroblasts; actives raise or lower the signal. The gist of the method:
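ELISA readout of ICAM-1; KF3CT human skin co-culture (keratinocytes + foreskin fibroblasts), 24 h post-dose; gain/loss fit vs DMSO baseline.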

Activity calls are given as the source filed them. The calls were made as follows: active = hit-call score of the fitted dose curve at least 0.9, where 1 is the maximum; inactive = score below 0.9.

For orientation: AC50 means the midpoint of the concentration-response curve, whichever way the signal moves. Turning to `COc1cc(C=O)cc2c1[C@H](COC(N)=O)[C@]1(OC(C)=O)ON2C[C@H]2[C@@H]1N2C(C)=O`, the AC50 was 4.87 µM (active) in [1]; 1.19 µM (active) in experiment [2]; 2.21 µM (active) in experiment [3]; 4.5 µM (active) in experiment [4]; 788 nM (active) in experiment [5]; 31.2 nM (active) in experiment [6]. Further, the AC50 was 2.73 µM (active) in experiment [7]; 0.0312 µM (active) in experiment [8]; 1.08 µM (active) in experiment [9]; 2.45 µM (active) in experiment [10]; 1.48 µM (active) in experiment [11]; 1.25 µM (active) in [12]. In addition, the AC50 in experiment [13] was 0.565 µM (active); in experiment [14] it was 1 µM (active); in experiment [15], 0.144 µM (active); in [16], 13 µM (active); in experiment [17], 3.36 µM (active); in experiment [18] it was 20 µM (active). The AC50 in experiment [19] was 2.26 µM (active).
Regarding `Clc1ccc(C(c2ccc(Cl)cc2)C(Cl)Cl)cc1`, the AC50 is 26.4 µM (active) in experiment [1]; 9.7 µM (active) in [2]; 36.7 µM (active) in experiment [3]; 5060 nM (active) in experiment [5]; 12.2 µM (active) in [7]; 11.9 µM (active) in [8]. Moreover, the AC50 is 7.94 µM (active) in experiment [9]; 9.91 µM (active) in experiment [10]; 11.2 µM (active) in experiment [11]; 11.8 µM (active) in [12]; 10.8 µM (active) in experiment [13]; 9.19 µM (active) in [14]. Also, the half-maximal activity concentration (AC50) is 7.29 µM (active) in [15]; 15.5 µM (active) in [20]; 13.9 µM (active) in [16]; 12.8 µM (active) in experiment [17]; 13.8 µM (active) in experiment [18]; 11.2 µM (active) in experiment [19]. Moreover, the result in [4] and in [6] was inactive.
With `OCCCl`, the result in [1], in experiment [2], in experiment [3], in experiment [4], in experiment [5] and in experiment [6] was inactive. Also, the outcome in experiment [7], in [8], in experiment [9], in experiment [10], in experiment [11] and in [12] was inactive. Also, the outcome in [13], in [14], in experiment [15], in experiment [20], in experiment [16] and in experiment [17] was inactive. Besides, the outcome in experiment [18] and in experiment [19] was inactive.
With `ClCCOCCCl`, the outcome in experiment [1], in experiment [2], in experiment [3], in experiment [4], in experiment [5] and in experiment [6] was inactive. Further, the result in experiment [7], in experiment [8], in experiment [9], in [10], in experiment [11] and in experiment [12] was inactive. The outcome in [13], in experiment [14], in experiment [15], in experiment [16], in experiment [17] and in [18] was inactive. In experiment [19], the result was inactive.
In the case of `COC(=O)c1ccccc1N`, the result in experiment [1], in [2], in [3], in experiment [4], in experiment [5] and in [6] was inactive. Further, the result in experiment [7], in experiment [8], in [9], in [10], in experiment [11] and in experiment [12] was inactive. For the same molecule, the outcome in experiment [13], in [14], in experiment [15], in experiment [20], in [16] and in experiment [17] was inactive. Moreover, the result in [18] and in experiment [19] was inactive.
Regarding `Nc1ccc([N+](=O)[O-])cc1`, the result in experiment [1], in experiment [2], in experiment [3], in experiment [4], in [5] and in [6] was inactive. Besides, the outcome in experiment [7], in [9], in [10], in experiment [11], in experiment [12] and in [13] was inactive. For the same molecule, the outcome in experiment [14], in experiment [15], in experiment [16], in experiment [17], in [18] and in experiment [19] was inactive. The AC50 in experiment [8] is 20 µM (active).
